Here are results for 59 compounds from ChEMBL document CHEMBL1157539, “Thousands of chemical starting points for antimalarial lead identification” (Nature, 2010).

Type in all cases: functional
Assay [1] concerns Plasmodium falciparum. The assay can be described thus: GSK_TCMDC: Inhibition of Plasmodium falciparum 3D7 in whole red blood cells, using parasite LDH activity as an index of growth. Test compounds present at 2uM.
For assay [2], the system named is Plasmodium falciparum. The assay can be described thus: GSK_TCMDC: Inhibition of Plasmodium falciparum Dd2 in whole red blood cells, using parasite LDH activity as an index of growth. Test compounds present at 2uM.
For another assay, the system named is HepG2. The assay can be described thus: GSK_TCMDC: Percent inhibition of human HepG2 cell line. Test compounds present at 10uM.

One may read the Inhibition as how much of the control response was suppressed. Lower therefore signals a weak effect.

As for `Cc1ccccc1CCNC(=O)c1ccc(N2CCN(c3ccncc3)CC2)nc1.O=C(O)C(F)(F)F`, the Inhibition in the assay on Plasmodium falciparum [1] is 95%; with Plasmodium falciparum [2] it was 20%; in the assay on HepG2, 10%.
Turning to `CCCc1cc(=O)[nH]c(-n2nc(C)cc2NC(=O)CC(c2ccccc2)c2ccccc2)n1`, the Inhibition in the assay on Plasmodium falciparum [1] was 97%; with Plasmodium falciparum [2], 88%; in the assay on HepG2, 39%.
Taken in the same sequence, the figures for `COc1ccc(Nc2nc(C)cc(NC3CCCC3)n2)cc1` were 98%, 59% and 34%.
Taken in the same sequence, the figures for `CCc1cc(N2CCN(c3ccccc3F)CC2)nc(SCc2ccc(C(=O)NC3CC3)o2)n1` were 90%, 94% and 9%.
Taken in the same sequence, the figures for `O=C(CC1NC(=O)c2ccccc21)Nc1ccc(-c2cccc(-c3nc4cc(C(F)(F)F)ccc4[nH]3)c2)cc1` (configuration not stated) were 95%, 36% and 69%.
Regarding `Br.CC1(C)NC(N)=NC(=N)N1OCCCOc1c(Cl)cc(Cl)cc1Cl`, the Inhibition in the assay on Plasmodium falciparum [1] is listed as 94%; in the assay with Plasmodium falciparum [2], 97%; in the assay with HepG2, 65%.
Taken in the same sequence, the figures for `CCc1ccc(C2CCN(CCCCNC(=O)c3ccc(NC(=O)c4ccc(Cl)cc4)cc3)CC2)c(OC)c1` were 100%, 80% and 26%.
Taken in the same sequence, the figures for `Nc1nc(N)c2c(ccc3c2ccn3Cc2ccc(F)cc2)n1` were 97%, 96% and 66%.
Take `CCCNC(=O)c1cncc(-c2ccc(CNC(CC)c3ccccc3)cc2)c1.O=C(O)C(F)(F)F` (configuration not stated): the Inhibition in the assay on Plasmodium falciparum [1] worked out at 92%; in the assay on Plasmodium falciparum [2] it was 1%; in the assay on HepG2, 20%.
On the same counts, the results for `Cc1nc(C)c(CC(=O)Nc2cccc(-c3cccc(-c4nc5cccc(C)c5[nH]4)c3)c2)s1` are 92%, 35% and 43%.
On the same counts, the results for `COCn1ccc2c3c(N)nc(N)nc3ccc21` are 88%, 1% and 63%.
As for `COc1ccc2nccc(N3CCN(CCNCc4ccc5c(n4)NC(=O)CS5)CC3)c2c1.Cl`, the Inhibition is 97% in the assay on Plasmodium falciparum [1], 23% with Plasmodium falciparum [2] and 18% in the assay on HepG2.
Taken in the same sequence, the figures for `CN1CCC(NCc2cccc(-c3ccc(S(=O)(=O)NCCN4CCCC4)c(F)c3)c2)CC1.O=C(O)C(F)(F)F` were 91%, 0% and 14%.
Taken in the same sequence, the figures for `NS(=O)(=O)c1ccc(Nc2nccc(-c3c(-c4cccc(NC(=O)c5c(F)cccc5F)c4)nn4ccccc34)n2)cc1` were 93%, 89% and 83%.
Taken in the same sequence, the figures for `Cl.NC(=O)c1cccc(Nc2nccc(Nc3ccc(Oc4ccc5ccccc5c4)cc3)n2)c1` were 96%, 31% and 15%.
For `COc1ccc(-c2nccc(NC(=N)NCc3ccccc3)n2)cc1`, the Inhibition was determined as 83% in the assay on Plasmodium falciparum [1], 21% with Plasmodium falciparum [2] and 27% in the assay with HepG2.
With `Cc1ccc(F)cc1-c1cc(N2CCCN(C(=O)c3ccc(Br)o3)CC2)ncn1`, the results for the Inhibition with Plasmodium falciparum [1], with Plasmodium falciparum [2] and with HepG2 were 94%, 91% and 0%, respectively.
Consider `CCc1ccc(NC(=O)c2ccc(CN3CCCN(CCC(C)C)CC3)cc2)cc1.O=C(O)C(F)(F)F`, for which the Inhibition in the assay on Plasmodium falciparum [1] came out at 96%; with Plasmodium falciparum [2], 25%; in the assay with HepG2, 48%.
On the same counts, the results for `c1ccc(Oc2ccc(Nc3ccnc4cc(-c5csc(CNCCN6CCOCC6)n5)ccc34)cc2)cc1` are 100%, 99% and 0%.
Regarding `CNC(=O)Cc1ccc(C(=O)Nc2cccc(-c3cccc(-c4nc5cccc(C)c5[nH]4)c3)c2)cc1`, the Inhibition in the assay on Plasmodium falciparum [1] was determined as 96%; with Plasmodium falciparum [2] it was 53%; in the assay on HepG2, 15%.
On the same counts, the results for `O=C(O)C(F)(F)F.O=S(=O)(NCCN1CCCC1)c1ccc(-c2ccc(CNCc3ccccc3)cc2)s1` are 94%, 17% and 34%.
Taken in the same sequence, the figures for `COc1ccc(C=Cc2cc(=N)c3ccccc3[nH]2)cc1.I` were 93%, 16% and 38%.
Taken in the same sequence, the figures for `COc1ccc(Cl)cc1NC(=O)C(C)N1CCN(S(=O)(=O)c2ccccc2F)CC1` (configuration not stated) were 93%, 66% and 5%.
Turning to `Cn1cc(-c2ccccc2C(=O)O)c(=O)c2cc(Cl)ccc21`, the values for the Inhibition with Plasmodium falciparum [1], with Plasmodium falciparum [2] and with HepG2 were 89%, 0% and 16%, respectively.
On the same counts, the results for `Cc1nc2ccc3ccc(CNc4ccc(C#N)cc4)cc3c2c(=O)[nH]1` are 84%, 56% and 55%.
Taken in the same sequence, the figures for `O=C1C(c2ccccc2)=C(Nc2cccc(OC(F)(F)C(F)F)c2)c2ccccc21` were 96%, 96% and 0%.
For `Cc1cccc2nc(-c3ccc(-c4ccc(C(=O)NCCN5CCCC5)cc4)cc3)[nH]c12`, the results for the Inhibition in the assay with Plasmodium falciparum [1], in the assay with Plasmodium falciparum [2] and with HepG2 were 100%, 77% and 25%, respectively.
On the same counts, the results for `Fc1ccc2c(NN=Cc3ccc(Cl)cc3)ccnc2c1` are 100%, 99% and 7%.
Taken in the same sequence, the figures for `O=C1COc2ccc3ccccc3c21` were 99%, 3% and 0%.
Taken in the same sequence, the figures for `COc1cc(C(=O)Nc2cccc(-c3nc4ccccc4[nH]3)c2)ccc1OC(C)=O` were 83%, 37% and 16%.
On to `NCCNC(=O)c1ccc(-c2cnc3[nH]cc(-c4ccc(C(N)=O)cc4)c3c2)cc1`, for which the Inhibition in the assay on Plasmodium falciparum [1] was found to be 99%; in the assay on Plasmodium falciparum [2] it was 98%; in the assay on HepG2, 2%.
On the same counts, the results for `O=C(Nc1cccc(F)c1)NC1CCN(c2ccnc3cc(Cl)ccc23)CC1.O=C(O)C(F)(F)F` are 96%, 37% and 11%.
Taken in the same sequence, the figures for `CC(=O)Oc1ccc(C(=O)Oc2ccccc2C#CC#N)cc1OC(C)=O` were 93%, 61% and 23%.
On the same counts, the results for `O=C(NCCCCN1CCC(c2ccc3c(c2OCCN2CCCC2=O)CCCC3)CC1)c1ccc(-c2ccc(C(F)(F)F)cc2)cc1` are 88%, 1% and 56%.
As for `O=C(O)C(F)(F)F.OCCC1CCN(Cc2ccc(-c3ccc(-c4nc5ccccc5[nH]4)cc3)cc2)CC1`, the Inhibition in the assay on Plasmodium falciparum [1] came out at 99%; in the assay on Plasmodium falciparum [2], 98%; in the assay on HepG2, 35%.
Regarding `Cc1noc(C)c1-c1cccc(CNCc2ccc(-c3ccc(-c4nc5cccc(C)c5[nH]4)cc3)cc2)c1.O=C(O)C(F)(F)F`, the Inhibition with Plasmodium falciparum [1] is given as 100%; with Plasmodium falciparum [2] it was 95%; in the assay with HepG2, 28%.
On the same counts, the results for `Cl.Oc1ccc2ccccc2c1CNCCC1CCCCC1` are 99%, 99% and 16%.
As to `COc1ccc2nc3cc(Cl)ccc3c(NCCCCN3CCNCC3)c2c1.Cl`, the Inhibition with Plasmodium falciparum [1] was determined as 100%; in the assay on Plasmodium falciparum [2], 75%; in the assay on HepG2, 29%.
On the same counts, the results for `Cc1noc(C)c1-c1ccc2c(Nc3ccc(C#N)cc3)c(C(N)=O)cnc2c1` are 97%, 73% and 6%.
Taken in the same sequence, the figures for `CS(=O)(=O)CCNCc1nc(-c2ccc3ncnc(Nc4ccc(OCc5ccccc5)c(Cl)c4)c3c2)cs1.Cl` were 99%, 55% and 13%.
For `Cc1ccc(NC(=O)NC2CCN(CCCCCNC(=O)C3CC3c3ccc(Cl)c(Cl)c3)CC2)cc1` (configuration not stated), the Inhibition stood at 100% in the assay on Plasmodium falciparum [1], 19% in the assay with Plasmodium falciparum [2] and 35% in the assay with HepG2.
Consider `CC(C)(C)c1cc(CN2CCN(Cc3ccccc3)CC2)cc(C(C)(C)C)c1O`, for which the Inhibition in the assay with Plasmodium falciparum [1] is listed as 97%; in the assay on Plasmodium falciparum [2], 0%; in the assay on HepG2, 9%.
For the compound `Cl.N=C(N)c1ccc(NC(=O)Cc2nc3cc(C(=N)N)ccc3[nH]2)cc1`, the Inhibition in the assay on Plasmodium falciparum [1] came out at 87%; in the assay on Plasmodium falciparum [2] it was 81%; in the assay with HepG2, 4%.
Consider `Cl.Clc1ccc2c(NCCNc3ccnc4cc(Cl)ccc34)ccnc2c1`, for which the Inhibition was determined as 100% in the assay on Plasmodium falciparum [1], 96% in the assay on Plasmodium falciparum [2] and 6% in the assay with HepG2.
On to `O=C(Nc1ccc(OCc2ccccc2)cc1)c1nc2ccccc2nc1Cl`, for which the Inhibition was determined as 96% in the assay on Plasmodium falciparum [1], 95% in the assay on Plasmodium falciparum [2] and 48% in the assay on HepG2.
Regarding `Nc1nc(N)c2c(ccc3c2ccn3Cc2ccc(OCc3ccccc3)cc2)n1`, the Inhibition in the assay with Plasmodium falciparum [1] is recorded as 98%; in the assay on Plasmodium falciparum [2] it was 1%; in the assay with HepG2, 5%.
Taken in the same sequence, the figures for `CN(c1ccc(NC(=O)Nc2cc(C(C)(C)C)on2)cc1)c1ccnc(NCCN2CCOCC2)n1.O=C(O)C(F)(F)F` were 95%, 18% and 51%.
`CO/C(=C\C=C\c1cc2cc(Cl)c(Cl)cc2[nH]1)C(=O)NC1CC2CCC(C1)N2C.Cl` (configuration not stated): the Inhibition was 88% with Plasmodium falciparum [1], 23% in the assay with Plasmodium falciparum [2] and 46% in the assay with HepG2.
On the same counts, the results for `CN(C)C(=O)c1ccc(CN(Cc2ccc3c(c2)OCCO3)Cc2ccc3c(c2)OCO3)cc1` are 89%, 95% and 0%.
On the same counts, the results for `O=C(Nc1ccc2c(c1)CCN2C1CCN(Cc2cccc3cc[nH]c23)C1)c1ccco1` (configuration not stated) are 88%, 86% and 0%.
On the same counts, the results for `COC(=O)c1cc(C(=O)CN(Cc2ccccc2)C(C)C)ccc1O.Cl` are 97%, 0% and 7%.
Consider `CC(C)(C)c1ccc(NC(=O)c2cccc(CN3CCCN(Cc4cccc(C#N)c4)CC3)c2)cc1.O=C(O)C(F)(F)F`, for which the Inhibition in the assay on Plasmodium falciparum [1] is reported as 97%; in the assay with Plasmodium falciparum [2], 12%; in the assay with HepG2 it was 39%.
For `CCOC(=O)c1c(C)n(-c2ccccc2)c2ccc(OC(=O)c3ccc(S(=O)(=O)N(CC)CC)cc3)cc12`, the Inhibition is listed as 94% in the assay on Plasmodium falciparum [1], 63% in the assay with Plasmodium falciparum [2] and 0% in the assay on HepG2.
On the same counts, the results for `Oc1ccc(Br)cc1C(O)CNCc1ccccc1OCc1ccccc1` (configuration not stated) are 100%, 100% and 25%.
Regarding `CC(C)(C)Oc1ccc(NC(=O)c2ccccc2O)cc1`, the Inhibition in the assay with Plasmodium falciparum [1] came to 86%; in the assay on Plasmodium falciparum [2], 67%; in the assay with HepG2, 4%.
Taken in the same sequence, the figures for `N#Cc1ccc(-c2ccc(C(=O)NCCCCN3CCC(c4ccc5c(c4OCC(N)=O)CCCC5)CC3)nc2)cc1` were 100%, 97% and 21%.
On the same counts, the results for `CN(C)CCNC(=O)[C@H](Cc1ccccc1)NC(=O)c1ccc(O)c(-c2ccc(Cl)c(Cl)c2)c1` are 98%, 0% and 0%.
As to `Nc1nc(N)c2cc(CNc3ccc(Cl)c(Cl)c3)ccc2n1`, the Inhibition came out at 93% in the assay with Plasmodium falciparum [1], 55% with Plasmodium falciparum [2] and 62% with HepG2.
In the case of `Cc1nc(-c2ccc(-c3ccc(NC(=O)Nc4ccc(I)c(OCCN(C)C)c4)cc3)c(C)c2)no1.Cl`, the Inhibition was determined as 100% in the assay on Plasmodium falciparum [1], 92% with Plasmodium falciparum [2] and 47% with HepG2.
